The list is not random: actives were taken first. Their share in the collection is about 1.3%.
GALK inh = galactokinase (human) inhibition | P51570 | Purified GALK, Kinase-Glo residual ATP luminescence | Potency, µM (top dose mostly 57.5 µM), without a hit: at the top dose activity change, negative = inhibition, hits mostly inhibitors | actives 0.007% (n = 270,000) | AID 1868; also: potency is read from the fitted curve at half-maximal effect; % is scaled to controls: 0 for no effect and ±100 for the full control effect
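Luminescence from leftover ATP (Ultra-Glo luciferase/luciferin) served as read-out after a 1 h room-temperature reaction of 5 nM GALK with 35 uM ATP and 100 uM galactose.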
PKM2 act = activators of human pyruvate kinase M2; purified PKM2, Kinase-Glo ATP luminescence, activation; response scale: 0% is enzyme alone, no compound; Potency, µM (titrated, usually from 57.5 µM), for the others: at the top dose activation, actives largely listed as activators; actives 0.34% (n = 260,000); also: potency is read from the fitted curve at half-maximal effect; % is scaled to controls: 0 for no effect and ±100 for the full control effect; nearly all actives have a fitted effect of over 55% in size
Target sequence (P14618 whole entry, looked up): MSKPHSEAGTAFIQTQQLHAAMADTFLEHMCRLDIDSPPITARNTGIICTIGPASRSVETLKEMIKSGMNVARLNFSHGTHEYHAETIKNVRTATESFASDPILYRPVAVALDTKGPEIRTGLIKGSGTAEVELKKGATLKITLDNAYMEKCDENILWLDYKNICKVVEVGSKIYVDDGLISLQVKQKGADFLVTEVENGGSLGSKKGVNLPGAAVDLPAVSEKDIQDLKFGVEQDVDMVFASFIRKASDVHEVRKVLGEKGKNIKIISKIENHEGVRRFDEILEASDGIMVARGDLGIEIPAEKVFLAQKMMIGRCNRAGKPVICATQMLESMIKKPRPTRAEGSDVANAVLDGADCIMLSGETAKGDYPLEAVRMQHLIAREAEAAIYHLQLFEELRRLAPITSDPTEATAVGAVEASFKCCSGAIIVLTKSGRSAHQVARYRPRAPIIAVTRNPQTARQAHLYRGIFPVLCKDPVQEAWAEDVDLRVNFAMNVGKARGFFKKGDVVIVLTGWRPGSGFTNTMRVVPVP
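Purified hPK-M2 (>95%) run at intermediate activity with 0.1 mM ADP and 0.5 mM PEP in 50 mM imidazole pH 7.2, KCl, MgCl2; 1 h room temperature. ATP formed read by Kinase-Glo luminescence; normalized to uninhibited and no-enzyme controls.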
rTrxR1 inhibitor = blocks rat thioredoxin reductase 1; recombinant rTrxR1, NADPH fluorescence consumption, selenite substrate; Potency, µM (highest dose often 114 µM), for the others: at the top dose activity change, negative = inhibition, hits mostly inhibitors; actives 1% (n = 390,000); AID 588453; also: potency is read from the fitted curve at half-maximal effect; % is scaled to controls: 0 for no effect and ±100 for the full control effect; nearly all actives have a fitted effect of over 65% in size
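Rat TrxR1 (90 nM in the dispensed reagent) was pre-reduced with 400 uM NADPH for 5 min at room temperature, then incubated with compound for 15 min. After 400 uM selenite was added, NADPH fluorescence (Ex 340/Em 450 nm) was followed for 8 min.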
mIDH1 inhibitor = human IDH1 R132H inhibition; O75874; IDH1-R132H enzyme, NADPH consumption, diaphorase/resazurin fluorescence; Potency, µM (highest dose often 76.6 µM), inactives show top-dose activity change, negative = inhibition, usual class: inhibitors; actives 0.093% (n = 390,000); AID 602179; also: potency is read from the fitted curve at half-maximal effect; % is scaled to controls: 0 for no effect and ±100 for the full control effect; nearly all actives have a fitted effect of over 65% in size
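IDH1-R132H (0.5 ug/mL) preincubated 30 min with compound, then NADPH (0.016 mM) and alpha-KG (2 mM) added; 80 min at RT, pH 7.5. Remaining NADPH coupled via diaphorase/resazurin to fluorescence (540/590 nm); concentration-response curves normalized to no-enzyme control.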
TrxR1 substrate = substrates of rat thioredoxin reductase 1 | purified TrxR1 substrate turnover, NADPH consumption readout | Potency, µM (doses to about 114 µM), for the others: top-dose activity change, negative = substrate turnover | actives 0.01% (n = 390,000) | AID 588456; also: potency is read from the fitted curve at half-maximal effect; % is scaled to controls: 0 for no effect and ±100 for the full control effect; nearly all actives have a fitted effect of over 50% in size
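Rat TrxR1, dispensed at 90 nM, was prereduced with 400 uM NADPH (final) for 5 min at ~22 deg C, then incubated with compound 15 min before 400 uM selenite. A first-read NADPH fluorescence drop versus no-compound background flagged substrates.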
Anesthetic bind = binds horse apoferritin like a general anesthetic. actives 0.074% (n = 350,000). apoferritin/1-aminoanthracene competitive binding, fluorescence. Potency, µM (titrated, usually from 77.5 µM), for inactives: at the highest dose activity change, negative = displacement, most hits filed as inhibitors. P02791; also: potency is read from the fitted curve at half-maximal effect; % is scaled to controls: 0 for no effect and ±100 for the full control effect; nearly all actives have a fitted effect of over 20% in size
Target sequence (P02791 2-175 limits assumed): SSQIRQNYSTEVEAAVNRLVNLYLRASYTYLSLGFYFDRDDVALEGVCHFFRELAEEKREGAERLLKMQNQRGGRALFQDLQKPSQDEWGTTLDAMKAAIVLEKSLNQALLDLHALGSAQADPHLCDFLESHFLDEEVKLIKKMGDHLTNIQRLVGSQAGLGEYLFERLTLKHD
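10 uM apoferritin + 50% sat. 1-AMA, PBS; cpd 10 min RT; Ex380/Em535 endpoint; normalized to free probe vs complex; 4-param Hill fit; propofol titration as pos. ctrl.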
HeLa viability = reduces HeLa cell viability in PKM2 activator counter-screen; HeLa viability, CellTiter-Glo ATP luminescence, 24 h; activity change, negative = cytotoxicity, % at 57.5 µM; shares compounds with PKM2 act; 230 tested, under 10 active; AID 1898; also: % of control where 0% means no effect
Active calls of the source: *; i = inactive; ? = inconclusive; / = no result shown; [ ] = another dose, or the depositor's remark. Calls follow the shape of the dose curve; as a rule, active = well fitted curve in the direction sought with a large enough effect; inconclusive = small, poorly fitted or top-dose-only effect, or another doubt; inactive = no such curve, though single readings can be large; an effect the other way counts as inactive or inconclusive.

SMILES	GALK inh	PKM2 act	rTrxR1 inhibitor	mIDH1 inhibitor	TrxR1 substrate	Anesthetic bind	others
O=C1S/C(=C\c2ccc(O)c([N+](=O)[O-])c2)C(=O)N1Cc1cccc([N+](=O)[O-])c1	-9%	-1%	9%[57.1 µM]	18%	3%[57.1 µM]	-14%
O=C(c1ccc2c(c1)OCCO2)C1CCN(S(=O)(=O)c2ccc(F)cc2)CC1	0%	6%	26%	2%	5%	-8%
Cc1cccc2c(C(O)c3c[nH]c4c(C)cccc34)c[nH]c12	/	/	-21%	/	-5%	/
Cc1ccc(S(=O)(=O)c2nc(S(C)(=O)=O)sc2N2CCCCCC2)cc1	-2%	/	4%	21%	-9%	-9%
Cc1cc2c(s1)c1cnn(Cc3ccc(F)c(F)c3F)c(=O)c1n2C	/	/	/	/	/	/	HeLa viability=-18
COc1ccc(C2NC(=O)c3n[nH]c(C)c32)c(OC)c1 (configuration not stated)	1%	-3%	13%	-3%	6%	-5%
NC(=O)C1CCN(C(=O)c2ccc(NC(=O)c3nsc4ccccc34)cc2)CC1	/	/	12%[57.1 µM]	0%	-1%[57.1 µM]	-7%
CC(=O)Nc1nc2n(n1)C(c1ccc(F)cc1)C=C(c1ccccc1)N2 (configuration not stated)	0%	15%	?	0%	17%	686%
COc1cc(CNc2ccc(N3CCCC3)cc2)ccc1OCc1ccccc1F	0%	-16%	10µM*	19%	-13%	-21%
Cc1nc2ccn(Cc3cccs3)c(=O)c2cc1C(=O)Nc1ccccc1	/	/	7%[57.1 µM]	15%	3%[57.1 µM]	?
COc1ccc(C(=O)N2CCC(n3c(C)nc4cc(F)ccc43)CC2)cc1OC	2%	?	13%	6%	1%	-10%
CC(C)c1ccc(S(=O)(=O)c2cc3cc(Br)ccc3oc2=O)cc1	0%	0.56µM*	-42%	0%	8%[57.1 µM]	-1%	HeLa viability=-12
O=C(O)c1ccccc1O[C@@H]1O[C@H](C(=O)O)[C@@H](O)[C@H](O)[C@H]1O	/	/	/	/	/	-4%
CCCN(CCC)CCNC(=O)C1CCN(c2nc3ccc(CC)cc3s2)CC1	/	/	9%[2.29 µM]	-1%	-11%	-16%
Oc1ccc(-c2nc(-c3ccc(O)c(O)c3)cs2)cc1	5%	3.2µM*	?	4%	-14%	-6%	HeLa viability=-5
CCCCCCOc1ccc(-c2nc3ccc(Br)cc3c(=O)o2)cc1	/	/	6%	-13%	-2%	-3%
CCc1ccccc1NC(=O)Cn1nnc2sc3c(c2c1=O)CCC(C(C)(C)C)C3 (configuration not stated)	/	/	8%	/	-8%	?
CS(=O)(=O)Nc1ccc(C2=NN(C(=O)c3ccco3)C(c3ccccc3F)C2)cc1 (configuration not stated)	-2%	3.2µM*	-22%	4%	-12%	-12%	HeLa viability=0
O=C1CCC(=O)N1c1nc2n(n1)C(c1ccccc1)C=C(c1ccc(Br)cc1)N2 (configuration not stated)	2%	20%	71µM*	8%	0%	351%
CCOc1ccc(NC(=O)CSc2nc3nc(C)c(Cc4ccccc4)c(C)n3n2)cc1	/	/	15%[57.1 µM]	-10%	-3%[57.1 µM]	?
CCOC(=O)c1ccc(NC(=O)N2CCOc3ccccc32)cc1	/	/	34%	-1%	7%	7%
COc1cc(OC)c(C#N)c(S(=O)(=O)Cc2ccccc2)c1	-1%	-3%	10%[57.1 µM]	12%	10%[57.1 µM]	-17%
CCc1nnc(NC(=O)CSc2nnc3c4ccccc4n(C)c3n2)s1	3%	1.4µM*	1%	2%	0%	-16%	HeLa viability=-2
C/C=C\C=C/C(=O)Nc1cccc(C2=NOC3(C2)C[C@@H](C(N)=O)N(C(=O)/C=C/C=C\C)C3)c1 (some centres not stated)	-2%	1.4µM*	7.1µM*	-8%	12%[57.1 µM]	-3%	HeLa viability=4
CC(O)c1nc2ccccc2n1Cc1nnc(-c2ccc(Cl)cc2)o1 (configuration not stated)	-2%	7.9µM*	17%[57.1 µM]	-6%	1%[57.1 µM]	-16%	HeLa viability=0
SMILES	GALK inh	PKM2 act	rTrxR1 inhibitor	mIDH1 inhibitor	TrxR1 substrate	Anesthetic bind	others
C/C(=C\C(=O)OCC(=O)NCc1ccccc1)C(=O)OCC(=O)NCc1ccccc1	1%	-18%	-5%	-3%	-7%	7%
c1ccc(Cn2nnc3c(N4CCCC4)ncnc32)cc1	9%	16µM*	27%	2%	-11%	-12%
COc1cc(CN2CCN(S(=O)(=O)c3ccc(NC(C)=O)cc3)CC2)cc(OC)c1O	4%	13%	13µM*	1%	1%	-13%
Cc1nc2cc(NCc3ccccc3O)ccc2n1Cc1ccccc1	4%	5µM*	13%[57.1 µM]	-13%	4%	-6%	HeLa viability=-12
Cc1ccc(CNC(=O)c2cnc(N(C)C)nc2)cc1	/	/	0%[57.1 µM]	/	-2%[57.1 µM]	2%
Cc1cc(C(=O)Nc2ccc(S(=O)(=O)Nc3onc(C)c3C)cc2)c(C)o1	-2%	-6%	?	6%	-4%	4%
O=C(Nc1cccnc1)C12CC3CC(CC(C3)C1)C2	-2%	2%	-5%	-5%	-6%	?
Cc1ccc(S(=O)(=O)/N=c2\ccc(Cl)cn2C(F)F)cc1	-2%	25µM*	-10%	3%	-9%	-7%
COc1ccc(Cn2ncc3c4sc(C)cc4n(C)c3c2=O)cc1F	/	/	/	/	/	/	HeLa viability=11
Cc1ccc(C2=CC(c3ccccc3)n3ncnc3N2)cc1 (configuration not stated)	/	/	-12%	-3%	57%	/
Cc1ccc2sc(N3CCN(C(=O)C4COc5ccccc5O4)CC3)nc2c1C (configuration not stated)	/	/	24%[57.1 µM]	10%	10%[57.1 µM]	14%
COc1ccc(OCC(=O)Nc2cccc3ncccc23)cc1	4%	1%	3%[57.1 µM]	4%	-8%	-8%
COc1ccc(S(=O)(=O)c2ccc(O)cc2)cc1	2%	4.5µM*	11%	3%	6%	-7%	HeLa viability=0
COc1ccc(Cn2ncc3c4sc(C)cc4n(C)c3c2=O)cc1	/	/	/	/	/	/	HeLa viability=3
Cc1cc2c(s1)c1cnn(Cc3c(F)c(F)cc(F)c3F)c(=O)c1n2C	/	/	/	/	/	/	HeLa viability=3
COc1ccc(OCc2nnc3n2N=C(c2ccc(C)cc2)CS3)cc1	1%	6%	12%[57.1 µM]	-4%	2%[57.1 µM]	11µM*
O=C1C=CC(=O)c2c(O)c(N3CCN(CCO)CC3)c(Cl)c(O)c21	/	/	18%	15%	56µM*	/
O=C(NCCN1C(=O)S/C(=C\c2cccs2)C1=O)c1ccc(=O)[nH]c1	0%	4.5µM*	/	/	/	-3%
Cc1cc2c(s1)c1cnn(Cc3cccc(Cn4ncc5c6sc(C)cc6n(C)c5c4=O)c3F)c(=O)c1n2C	/	/	/	/	/	/	HeLa viability=6

Assay outcomes (PubChem)
